# Assay results taken from PubChem BioAssay (Tox21).
# Inconclusive results are not listed. Active and inactive are the calls of the source. Calls follow the shape of the dose curve; as a rule, active = well fitted activation curve with a large enough effect in the repeat runs; inconclusive = weak or mixed curves; inactive = flat fitted curve, though single readings scatter.
# Assay: Caspase-3/7 induction in HepG2 cells by small molecules, qHTS assay (AID 1346978); also: nearly all actives have a fitted effect of over 15% in size
# Conditions: HepG2 caspase-3/7 activation, Caspase-Glo luminescence, 17 h; series mostly up to 92.4 µM; caspase activation: at the top concentration
# Source text: National Center for Advancing Translational Sciences [NCATS] NIH Chemical Genomics Center [NCGC] U.S. Environmental Protection Agency [EPA] National Institutes of Environmental Health Sciences [NIEHS] National Toxicology Program [NTP] Assay overview: Apoptosis is a process of programmed cell death and plays a central role in the development of multicellular organisms. It is a highly regulated process and induces cell death by activating caspases, which are the members of cysteine aspartic acid-specific protease (caspase) family. Caspases involved in apoptosis are classified by their mechanism of action as initiator caspases (caspase-2, -8, -9 and -10) and executioner caspases (caspase-3, -6, and -7). Inhibition of apoptosis results in number of cancers, autoimmune diseases, inflammatory diseases and viral infection. To identify small molecule compounds that induce apoptosis, a homogeneous, luminescent Caspase-Glo 3/7 assay was used. Wild type HepG2 cells were used to screen Tox21 libraries for identifying caspase-3/7 activity inducers.
# Assay Protocol Summary: HepG2 cells were dispensed at 2,000 per well in 5uL of culture medium into white solid bottom 1536-well plates (Corning Life Sciences, Corning, NY) using a Multidrop Combi (Thermo Scientific, Waltham, MA) dispenser. The assay plates were incubated at 37 C and 5% CO2 for 5hr, and then 23nL of compounds dissolved in DMSO and positive control were transferred using a Pintool station (Wako, San Diego, CA). The assay plates were incubated at 37C and 5% CO2 for 17hr. For caspase-3/7 activity read, 4uL of Caspase-Glo 3/7 reagent (Promega Corporation, Madison, WI) was added to each well of the assay plates using Flying Reagent Dispenser (FRD, Aurora Discovery, San Diego, CA) and incubated the assay plates at room temperature for 30min. The luminescence signal was quantified using a ViewLux plate reader (Perkin Elmer, Shelton, CT).
# % is scaled to controls: 0 for no effect and ±100 for the full control effect; potency is read from the fitted curve at half-maximal effect.
SMILES,caspase activation,Potency
Clc1ccc(-c2ccc(Cl)c(Cl)c2Cl)c(Cl)c1Cl,0.483% (inactive),–
BrCBr,-0.285% (inactive),–
Nc1ccc(Sc2ccc(N)cc2)cc1,-5.46% (inactive),–
O=C(Cl)c1ccc(Cl)cc1,0.203% (inactive),–
CCCCCCCCCCCCCCCCCCn1cc[n+](C)c1,-10.3% (inactive),–
Nc1c(Oc2ccccc2)cc(O)c2c1C(=O)c1ccccc1C2=O,0.041% [at 42.5 µM] (inactive),–
Cc1cc(SCc2sc(-c3ccc(C(F)(F)F)c(F)c3)nc2C)ccc1OCC(=O)O,10.3% (inactive),–
N#C/C=C/C#N,0.152% (inactive),–
CC(=[OH+])/C=C(/C)[O-].CC(=[OH+])/C=C(\C)[O-].CC(=[OH+])/C=C(\C)[O-].[Fe],0.0999% (inactive),–
C=COCCCl,-0.912% (inactive),–
COP(=O)(OC)SCn1c(=O)oc2cc(Cl)cnc21,1.7% (inactive),–
Cc1c(Cl)c(=O)oc2cc(OP(=O)(OCCCl)OCCCl)ccc12,-2.08% [at 42.5 µM] (inactive),–
CC(C)[C@H](C(=O)O[C@H](C#N)c1cccc(Oc2ccccc2)c1)c1ccc(Cl)cc1,-1.13% (inactive),–
O=c1ssc(Cl)c1Cl,-2.93% (inactive),–
Oc1ccc(I)cc1,-1.67% (inactive),–
O=C(O)c1cc[c]([Hg][Cl])cc1,-8.73% (inactive),–
CN(C)[C@@H]1C(=O)C(C(N)=O)=C(O)[C@@]2(O)C(=O)C3=C(O)c4c(O)ccc(Cl)c4[C@@](C)(O)[C@H]3C[C@@H]12,0.158% (inactive),–
C[C@]12CC[C@H]3[C@@H](CCC4=CC(=O)CC[C@@]43C)[C@@H]1CC[C@@H]2O,6.43% (inactive),–
C=CC(=O)N(C)C,1.22% (inactive),–
O=[N+]([O-])c1cc([N+](=O)[O-])c2ccccc2c1,-0.998% (inactive),–

SMILES,caspase activation,Potency
CCCCCCCCCCCCCCCC[n+]1ccccc1,2.05% [at 42.5 µM] (inactive),–
C=CC(=O)OCC(COC(=O)C=C)(COC(=O)C=C)COC(=O)C=C,–,15.4 µM (active)
S=C=Nc1cccc2ccccc12,-9.75% (inactive),–
OC(c1ccc(Cl)cc1)(c1ccc(Cl)cc1)C(Cl)(Cl)Cl,2.15% (inactive),–
COc1ccc(OC)c(CC(C)N)c1 (stereo not given),-0.873% (inactive),–
CNC(C)Cc1ccc2c(c1)OCO2 (stereo not given),0.361% (inactive),–
CCOP(=S)(OCC)SCCS(=O)(=O)CC,-1.03% (inactive),–
O=c1[nH]c2ccccc2n1C1CCN(CCCC(c2ccc(F)cc2)c2ccc(F)cc2)CC1,–,61.1 µM (active)
N#Cc1c(-c2ccc(Cl)cc2)[nH]c(C(F)(F)F)c1Br,-5.22% (inactive),–
C[C@]12Cc3nonc3C[C@@H]1CC[C@@H]1[C@@H]2CC[C@@]2(C)[C@H]1CC[C@]2(C)O,-4.51% [at 42.5 µM] (inactive),–
CC(C)CC(C)N (stereo not given),1.1% (inactive),–
N#CNC#N,-1.1% (inactive),–
CC(C)CBr,-2.22% (inactive),–
CCCN(CC)CC1COC2(CCC(C(C)(C)C)CC2)O1 (stereo not given),1.23% (inactive),–
c1ccc2c(c1)OCC(C1=NCCN1)O2 (stereo not given),-0.383% [at 42.5 µM] (inactive),–
CCOP(=S)(OCC)SCS(=O)(=O)C(C)(C)C,0.282% (inactive),–
Oc1c(Br)c(Br)c(Br)c(Br)c1Br,-1.24% (inactive),–
Cc1cc(C(F)(C(F)(F)F)C(F)(F)F)ccc1NC(=O)c1cccc(I)c1C(=O)NC(C)(C)CS(C)(=O)=O,0.552% [at 42.5 µM] (inactive),–
COP(=O)(CCC(=O)NCO)OC,-0.717% (inactive),–
CC(C)OC(=S)S,0.295% (inactive),–
